Reference: publication PMC5540273 (PLoS ONE, 2017)

The compounds below were run on VRK2. Details: concentration: 1 μM, replicates: in singlicate; n = 1.
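Note: KINOMEscan kinase panel screen.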

SMILES	%Inh [%]
Nc1ncnc2[nH]c(-c3ccccc3)nc12 [AH5015]	30
Cc1cc(-c2ccc3c(c2)CC[C@@H](N[C@@H](C)c2ccccc2)C3)cnc1N.Cl [GW412617]	0
Cc1ccc(-c2cc(-c3c[nH]nc3-c3ccccn3)ccn2)cc1 [GW684088]	45
O=C(Nc1n[nH]c2cc(-c3cccc(F)c3F)ccc12)C1CC1 [SB-733894]	0
O=C(Nc1ccc2c(c1)OCO2)NC1CCN(c2ccnc(Nc3ccc(F)cc3)n2)C1 (centres unmarked) [GSK1379724]	0
O=c1cc(N2CCOCC2)nc2n(Cc3cccc(Cl)c3Cl)ccn12 [GSK2286295]	0
COc1cccc(NC(=O)NC2CCN(c3ccnc(Nc4ccc(F)cc4)n3)C2)c1 (centres unmarked) [GSK1379721]	0
CSc1nn2c(=O)cc(N3CCOCC3)nc2n1Cc1cccc(C(F)(F)F)c1C [GSK2363608]	0
CN(C)CCN(C)C(=O)c1cc(-c2ccncc2)c(-c2ccc(Cl)c(O)c2)o1.Cl.Cl [SB-710397]	24
CC(C)(C)c1ccc(C(=O)Nc2cn3cc(Cl)ccc3n2)cc1	0
COc1cc2nccc(Nc3ccc(NC(=O)c4ccc(C)cc4)c(O)c3)c2cc1OC.Cl [GW440132]	0
O=C1NC(=O)C(N2CCc3ccccc32)=C1c1ccccc1Cl [SB-373598]	0
COc1cc2ncn(-c3cc(OCC4CCCO4)c(C(N)=O)s3)c2cc1OC (centres unmarked) [GSK204607]	19
COc1cc(Nc2nccc(N3CCC(NC(=O)Nc4cc(C)ccc4C)C3)n2)cc(OC)c1OC (centres unmarked) [GSK1379762]	0
